KB-V1 MDR tox: qHTS assay for MDR1-selective chemotherapeutics: Primary screen using the drug-selected MDR subline cells KB-V1; AID 1347076, 2019; 3.4% of 400,000 active; Potency, µM (top dose mostly 46.1 µM), hits mostly cytotoxic; KB-V1 MDR cells viability, CellTiter-Glo, 72 h; further: on the % scale 0 is the no-effect control and ±100 the full control effect; nearly all actives have a fitted effect of over 60% in size
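KB-V1 MDR subline cells in DMEM (phenol-red free, 10% FBS) exposed to compounds in qHTS concentration series for 72 h at 37 degrees C. Viability read by CellTiter-Glo luminescence; concentration-effect curves fitted after normalization and correction.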
ELG1 repair inh: qHTS screen for small molecules that inhibit ELG1-dependent DNA repair in human embryonic kidney (HEK293T) cells expressing luciferase-tagged ELG1 | 2.3% of 330,000 active | HEK293T ELG1-luciferase reporter, luminescence, 16 h; DNA damage induced by 5-fluorouridine | Potency, µM (highest dose often 46.1 µM), without a hit: at the top dose activity change, negative = inhibition, most hits filed as inhibitors; further: on the % scale 0 is the no-effect control and ±100 the full control effect; nearly all actives have a fitted effect of over 55% in size
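5-Fluorouridine DNA damage + compound/DMSO, 2,000 cells/well, 16 h, 37 °C/5% CO2. ONE-Glo, 30 min RT, luminescence. Readout = decrease in reporter signal.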
SW480 rereplic: A quantitative high throughput screen for small molecules that induce DNA re-replication in SW480 colon adenocarcinoma cells. SW480 DNA re-replication, Hoechst DNA content imaging, 48 h. Potency, µM (titrated, usually from 46.1 µM), for the others: at the top dose re-replication activation, usual class: activators. 1.8% of 340,000 active; further: % of control where 0% means no effect; nearly all actives have a fitted effect of over 55% in size
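Cells (250 per well) received 23 nL compound or DMSO by pin tool and were kept 48 hr at 37 C, 5% CO2. Nuclei were then stained with Hoechst for 40 min and scanned for DNA content.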
KB-3-1 tox: qHTS assay for MDR1-selective chemotherapeutics: Primary screen using the parental adenocarcinoma cell KB-3-1. KB-3-1 viability, CellTiter-Glo ATP luminescence, 72 h. Potency, µM (titrated, usually from 46.1 µM), most hits filed as cytotoxic. 1.4% of 400,000 active. AID 1347075, 2019; further: on the % scale 0 is the no-effect control and ±100 the full control effect; nearly all actives have a fitted effect of over 60% in size
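Using CellTiter-Glo luminescence, growth of non-resistant KB-3-1 adenocarcinoma cells is assessed 72 h after pin-tool compound addition at 37 °C. Normalized responses across the concentration series yield fitted curves.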
MCF10A rereplic: A quantitative high throughput screen for small molecules that induce DNA re-replication in MCF 10a normal breast cells; MCF 10A DNA re-replication, Hoechst nuclear intensity, 48 h; Potency, µM (doses to about 46.1 µM), without a hit: top-dose activity, positive = re-replication, most hits filed as activators; 2.9% of 350,000 active; further: % of control where 0% means no effect; nearly all actives have a fitted effect of over 50% in size
* = called active by the depositor; i = inactive; u = inconclusive; x = no result given; ! = a repeat was not active. An excerpt weighted towards active compounds, which were near 8.1% of everything screened. The call rests on the fitted dose curve; in most records, active means well fitted curve in the direction sought with a large enough effect; inconclusive means small, poorly fitted or top-dose-only effect, or another doubt; inactive means no such curve, though single readings can be large; an effect the other way counts as inactive or inconclusive. Potency means the concentration at half of the fitted maximal effect.

SMILES	KB-V1 MDR tox	ELG1 repair inh	SW480 rereplic	KB-3-1 tox	MCF10A rereplic
C=CCn1c(-c2sc3nc(C)cc(C)c3c2N)n[nH]c1=S	i	u	26%	i	9.2µM*
COc1ccc(-c2csc(NC(=O)CS(=O)(=O)c3ccc(F)cc3)n2)cc1OC	i	u	0%	i	6%
COc1cc(NC(=O)c2ccc(S(=O)(=O)N(C)c3ccccc3)cc2)cc(OC)c1	u	23µM*	-32%	i	2%
CCOc1cc(C2/C(=C(/O)c3ccc(OC)cc3)C(=O)C(=O)N2CC2CCCO2)ccc1O (stereo not given)	i	0%	22%	i	-4%
O=C(O)Cn1c(=O)c(-c2ccccc2)nc2ccccc21	u	17%	-1%	i	7%
CC(C)(C)NC(=O)COc1ccc(CNCc2ccccn2)cc1	i	10%	-2%	i	16µM*
C#CCOc1ccc(C2C3=C(CC(C)(C)CC3=O)N(CC(=O)O)C3=C2C(=O)CC(C)(C)C3)cc1	u	2%	4%	i	u
CSc1ccc(Cl)c(C(=O)N2CCN(CC(=O)N3CCCC3)CC2)c1	x	0%	0%	x	-1%
CC1CCCCN1S(=O)(=O)c1ccc(C(=O)Nc2ccccc2-c2nc3ccccc3[nH]2)cc1 (stereo not given)	23µM*	u	-3%	u	0%
O=C(NC1CCCc2ccccc21)c1ccccc1 (stereo not given)	i	-3%	12%	i	1%
Cc1ccc(NC(=O)c2ccc(C)c(S(=O)(=O)N3CCCCCC3)c2)cc1	21µM*	x	x	u	x
O=C(c1ccc(Cl)cc1)N1CCN(S(=O)(=O)/C=C/c2ccccc2)CC1	i	u	-24%	23µM*	-2%
Cc1cccc2sc(N(CCCN(C)C)C(=O)c3ccc(S(=O)(=O)N4CCc5ccccc5C4)cc3)nc12	i	u	u	u	u
COc1ccc(C=CC(=O)c2c(OC)cc(OC)c(OC)c2O)cc1	u	x	u	i	u
CCC(=O)NC(c1ccc(OC)c(OC)c1)c1cc(Cl)c2cccnc2c1O (stereo not given)	u	u	u	3.3µM*!	u
C[C@@H](NC(=O)C(=O)c1c[nH]c2ccccc12)c1ccccc1	i	x	-49%	i	-2%
Cc1ccc2[nH]c(=O)c3cc(C(=O)N(C)c4ccc(C)c(C)c4)sc3c2c1	i	u	15µM*	i	4.1µM*
CCC1CCCCN1S(=O)(=O)c1cc2c3c(c1)CC(=O)N3CCC2 (stereo not given)	i	x	x	i	x
C=CCN1C(=O)/C(=C2/Sc3ccc(OC)cc3N2C)SC1=Nc1cccc(O)c1	i	u	u	i	5.8µM*
O=C(CCSc1ccc(F)cc1)Nc1ccc(-n2cnnn2)cc1	u	18µM*	-3%	i	1%
COc1ccc(-c2ccc(C#N)c(SCC(=O)Nc3sc4c(c3C#N)CCC4)n2)cc1	i	14%	3.3µM*	i	u
Cc1ccc(NC(=O)Nc2nnc(N3CCCCC3)s2)c(C)c1	u	x	x	i	x
COc1ccc(NC(=O)c2cc(C)cc(C)c2)cc1[N+](=O)[O-]	i	4%	3%	u	9%
Cc1cc(C)nc(S/C=C/C(=O)c2ccccc2F)n1	u	u	-4%	i	2.6µM*
Nc1nc(CSC(=S)N2CCN(c3ccccc3)CC2)nc(Nc2ccccc2)n1	3.3µM*	u	132%	i	4%
SMILES	KB-V1 MDR tox	ELG1 repair inh	SW480 rereplic	KB-3-1 tox	MCF10A rereplic
Oc1ccc(Cl)c2cccnc12	u	x	21µM*	u	u
Cc1[nH]c2ccccc2c1C(=O)CSc1nccc(=O)[nH]1	u	9%	8%	i	5%
CCCCN(C(=O)CCC(=O)Nc1cc(C)on1)C(C(=O)NC(C)(C)CC)c1cccc(OC)c1OC (stereo not given)	i	-2%	-7%	i	1%
O=c1[nH]c2ccccc2c(O)c1O	u	3.3µM*	-31%	u	-1%
COc1cc(OC)nc(Oc2cc(/C=N/O)ccc2OC)n1	u	-6%	12µM*	u	u
CCCN(CCC)S(=O)(=O)c1ccc(NC(=O)Cc2cccs2)cc1	u	-20%	-1%	i	3%
COc1cc2cc(C(c3nnnn3C3CCCC3)N(C)C3CCCCC3)c(=O)[nH]c2cc1OC (stereo not given)	i	-13%	-2%	i	-23%
CN(C)c1ncnc2[nH]ncc12	i	x	0%	i	-4%
COc1cc(NC(=O)c2ccc(S(=O)(=O)N(C)C)cc2)cc(OC)c1OC	i	0%	3%	i	-6%
OC(COCc1cccs1)CN1CCN(c2cccc(C(F)(F)F)c2)CC1 (stereo not given)	23µM*	-5%	-4%	i	19%
CCN1CCN(c2ccc(NC(=O)c3cccc(S(=O)(=O)N4CCCC4)c3)cc2)CC1	u	12%	2%	i	u
CCOc1ccc(S(=O)(=O)n2cc(-c3ccccc3)c(N)n2)cc1	i	28%	-1%	i	-6%
CCN(CC)S(=O)(=O)c1ccc(N2CCOCC2)c(NC(=S)NC(=O)c2ccco2)c1	i	16µM*	0%	i	u
CN(C)c1cc[n+](CC(=O)Nc2ccc(Cl)cc2)cc1	i	u	-4%	3.7µM*	3%
FC(F)C(F)(F)Oc1cccc(Nc2nccn3c(-c4cccc5ccccc45)cnc23)c1	u	x	x	i	x
Cc1sc2ncnc(N3CCN(Cc4ccccc4)CC3)c2c1-c1ccccc1	10µM*	u	10%	u	16µM*
Cc1nc(-c2ccccc2)sc1CCNS(=O)(=O)c1ccc(Br)cc1	21µM*	x	x	u	x
CC(=O)c1ccc(NC(=O)CN2CCCCCC2)cc1	i	u	-6%	i	1%
O=C(NC1CCCC1)C(c1ccccc1)n1c(Cc2cc(F)cc(F)c2)nc2ccccc21 (stereo not given)	u	x	x	i	x
CCOC(=O)N1CCC(NC(=O)C2CCCN(Cc3nc(-c4cccc(Cl)c4)oc3C)C2)CC1 (stereo not given)	i	9.2µM*	-14%	u	2%
